Assay outcomes: PubChem BioAssay, National Center for Advancing Translational Sciences (NCATS)
RXFP1 ag – RXFP1 (human) receptor agonism; actives 0.3% (n = 370,000); HEK293T-RXFP1 cAMP TR-FRET, 30 min; response scale: percent of porcine relaxin response, buffer zero; Potency, µM (highest dose often 57.5 µM), inactives show at the highest dose activation, usual class: activators; Q9HBX9; active = well fitted activation curve with a large enough effect; inconclusive = small, poorly fitted or top-dose-only effect; note: potency is the fitted concentration of half-maximal effect; % is set by controls: 0 for no effect and ±100 for the full control effect; nearly all actives have a fitted effect of over 60% in size
Target sequence (Q9HBX9 whole entry, looked up): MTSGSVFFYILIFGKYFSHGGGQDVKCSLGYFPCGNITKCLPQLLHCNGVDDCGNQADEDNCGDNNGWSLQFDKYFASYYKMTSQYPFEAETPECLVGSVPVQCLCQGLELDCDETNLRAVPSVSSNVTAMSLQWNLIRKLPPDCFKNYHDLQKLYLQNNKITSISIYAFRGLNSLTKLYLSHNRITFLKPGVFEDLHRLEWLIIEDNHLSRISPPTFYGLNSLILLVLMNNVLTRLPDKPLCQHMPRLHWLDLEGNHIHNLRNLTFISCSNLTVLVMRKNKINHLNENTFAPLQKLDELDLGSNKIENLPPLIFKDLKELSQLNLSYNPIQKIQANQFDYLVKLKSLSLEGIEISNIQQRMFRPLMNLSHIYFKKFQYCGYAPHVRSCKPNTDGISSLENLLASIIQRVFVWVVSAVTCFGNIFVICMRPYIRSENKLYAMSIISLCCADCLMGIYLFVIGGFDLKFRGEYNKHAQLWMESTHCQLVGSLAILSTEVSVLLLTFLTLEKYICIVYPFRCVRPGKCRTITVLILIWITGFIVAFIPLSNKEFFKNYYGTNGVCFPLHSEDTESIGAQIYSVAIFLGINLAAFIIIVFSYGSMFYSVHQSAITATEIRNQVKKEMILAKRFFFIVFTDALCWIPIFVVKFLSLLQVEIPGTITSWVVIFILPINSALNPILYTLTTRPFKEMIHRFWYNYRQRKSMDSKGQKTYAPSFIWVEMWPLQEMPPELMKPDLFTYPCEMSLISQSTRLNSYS
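HEK293 cells stably expressing RXFP1, treated 30 min at 37C with compounds plus PDE4 inhibitor Ro 20174; cAMP measured by HTRF TR-FRET. Normalized to buffer and 29 nM porcine relaxin; EC50 by Hill fit.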
RXFP1 antag – RXFP1 (human) relaxin receptor antagonism. Q9HBX9. HEK293-RXFP1, relaxin-stimulated cAMP HTRF, 30 min; stronger effect = lower value. activity change, negative = inhibition, % at 57.5 µM. actives 0.59% (n = 350,000). AID 1259400;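 active = activity change of -60% or lower, but not beyond a set lower limit; inconclusive = change between -60% and -40%, or beyond the set limit; inactive = change above -40%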; note: % is set by controls: 0 for no effect and ±100 for the full control effect
gsp ag – agonists of gsp mutant (McCune-Albright syndrome); gsp mutant cells, cAMP HTRF, 30 min; Potency, µM (series often up to 76.9 µM), for the others: at the highest dose activation (cAMP increase), actives largely listed as activators; actives 0.13% (n = 340,000); AID 624287; active = well fitted activation curve with a large enough effect; inconclusive = small, poorly fitted or top-dose-only effect, or another doubt; inactive = no such curve, though single readings can be large or run the other way; cell line not stated here;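 note: phosphodiesterase inhibitor Ro 20-1724 added with compounds to block cAMP breakdown; potency is the fitted concentration of half-maximal effect; nearly all actives have a fitted effect of over 60% in size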
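Cells in DMEM/10% FBS with G418 were pretreated with compounds in DMSO plus […] (300 uM stock) for 30 min at 37C. cAMP was measured by HTRF (cAMP-d2 plus anti-cAMP antibody-K) after 30 min at room temperature.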
gsp antag – gsp mutant antagonism. gsp-mutant cells, cAMP HTRF, 30 min. actives 0.4% (n = 340,000). Potency, µM (titrated, usually from 76.9 µM), for the others: top-dose activity change, negative = inhibition, actives largely listed as inhibitors. AID 624288; calls by dose curve; cell line not stated here;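 note: intracellular cAMP measured with PDE inhibitor Ro 20-1724 present during compound exposure; potency is the fitted concentration of half-maximal effect; % is set by controls: 0 for no effect and ±100 for the full control effect; nearly all actives have a fitted effect of over 65% in size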
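Measurement of cellular cAMP by homogeneous time-resolved fluorescence following a 30 min compound exposure at 37C. The PDE inhibitor […] was present throughout; the assay buffer was DPBS with 0.05% BSA and 0.005% Tween 20.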
* hit, by the source's call; ? = inconclusive; / = not tested or not shown; ! = a repeat was not active; [ ] = dose if it differs, or a comment. Rows were chosen to be rich in hits. Some 0.9% of all compounds tested hit in one or more screens of this group.

SMILES	RXFP1 ag	RXFP1 antag	gsp ag	gsp antag
COc1ccc2cc(C#N)c(N3CCN(C(=O)c4ccccc4C)CC3)nc2c1	-2%	10	-22%	40µM*
CCOc1ccc(Cn2c(=O)sc3ccccc32)cc1	0%	-2	?	-8%
COc1cccc(NC(=O)N2CCN3CCCCC3C2)c1 (stereo unspecified)	1%	5	/	/
COc1ccc(-c2nc3sc(CCNC(=O)Cc4ccccc4)c(C)n3n2)cc1	0%	2	/	/
O=C(CN1CCCCC1)Nc1c2c(nc3ccccc13)N(c1ccccc1)CC2	25µM*	48	?	12%
CC(=O)N1CCN(C(=O)c2cccc(S(=O)(=O)N3CCN(c4ccccc4)CC3)c2)CC1	1%	0	?	-4%
Cc1nc(Nc2ccc(Cl)cc2Cl)sc1C(=O)Nc1ccccc1	0%	-13	-5%[15.4 µM]	?
C=CCn1c(=O)[nH]c2cc(C(=O)N3CCN(c4ccc(C(C)=O)cc4)CC3)ccc2c1=O	3%	24	-21%	-23%
CC1(C)CC(C(CCN(Cc2ccccc2)C(=O)c2ccco2)c2ccc(F)cc2)CCO1 (stereo unspecified)	2%	-28	-3%	28µM*
Cc1[nH]n(-c2ccccc2)c(=O)c1/C=C1\C=NN=C1c1ccccc1	2%	-110*	-3%[15.4 µM]	?
COc1ccc(OC)c(NC(=O)c2cccc(N3C(=O)C4C5C=CC(C6CC56)C4C3=O)c2)c1 (stereo unspecified)	2%	-10	-48%	28µM*
CC(C)(C)c1cc(CN2CCN(CCO)CC2)cc(C(C)(C)C)c1O	1%	-11	10%	3%
COc1ccc(/C=N\NC(=O)c2ccccc2OC)cc1COc1c(F)c(F)c(F)c(F)c1F	-2%	-19	-6%[15.4 µM]	40µM*
COc1ccc(-c2csc(NC(=S)NC(=O)c3ccco3)n2)cc1	2%	1	-10%	4%
CC1=NN(c2ccccc2)C(=O)/C1=C/N(C)C	0%	15	2%	-1%
CCC1(C(=O)O)NC(c2cc(OC)ccc2O)C2C(=O)N(Cc3ccccc3)C(=O)C21 (stereo unspecified)	1%	/	-27%	5%
Cc1ccc(C)c(Cn2c(=O)n(CC3CCC(C(=O)N4CCOCC4)CC3)c(=O)c3sccc32)c1 (stereo unspecified)	0%	2	/	/
O=C(CS(=O)(=O)c1nc(-c2ccc(Cl)cc2)cn1-c1ccccc1)Nc1ccc(F)cc1F	-3%	-64*	/	/
Cc1c(Cl)cccc1NC(=O)CCn1cnnn1	3%	/	/	/
COc1cc(/C=C2\SC(=S)NC2=O)ccc1OS(=O)(=O)c1ccccc1	-4%	/	/	/
NC(=O)c1nsc(C(=O)N(Cc2ccco2)C(C(=O)NCc2ccccc2)c2ccc(O)cc2)c1N (stereo unspecified)	-1%	-4	7%	11µM*
CCOC(=O)c1[nH]c(C)c(CCC(=O)NCc2ccc(CC)cc2)c1C	1%	-19	/	/
CC(C)CC(=O)NC(=S)Nc1cccc2nsnc12	5%	-70*	-12%[15.4 µM]	?
COc1cc(/C=N/NC(=O)Cn2cnc3c2c(=O)n(C)c(=O)n3C)ccc1O	16µM*	41	22µM*	7%
Cc1noc(C)c1C(=O)OCC(=O)c1c(N)n(CC(C)C)c(=O)n(C)c1=O	23%	0	32µM*	20%
SMILES	RXFP1 ag	RXFP1 antag	gsp ag	gsp antag
COc1ccc(N2CCN(C(=O)CCCCCn3c(=S)[nH]c4cc5c(cc4c3=O)OCO5)CC2)cc1	?	?	11%	3%
CCC(=O)NC(c1cccs1)c1cc([N+](=O)[O-])c2cccnc2c1O (stereo unspecified)	3%	?	-37%	?
Cc1[nH]n(-c2ccccc2)c(=O)c1C(c1ccc(O)c([N+](=O)[O-])c1)c1c(C)[nH]n(-c2ccccc2)c1=O	/	-10	8%	11µM*
Cc1ccc(-n2ncc3c(Nc4ccc5c(c4)OCCO5)ncnc32)cc1C	6%	-11	/	/
COc1ccc(/C=C2/C(=O)N(c3ccccc3)N=C2C)cc1	/	-61*	-5%	-5%
Cc1ccc(NC2=NCC(=O)N2C2CCCC2)cc1	0%	11	?	9%
COc1ccc(NC(=O)c2nnn(CC(=O)Nc3ccccc3OC)c2N)c(OC)c1	6%	-102*	-10%	9%
Cc1[nH]n(-c2ccccc2)c(=O)c1/C=C1/C=c2ccccc2=N1	1%	2	18%[15.4 µM]	9%
CCOC(=O)c1sc2nc(NC(=O)C3CC3)sc2c1C	-1%	1	16%	5%
O=C(NCc1ccc(F)cc1)c1cnc(N2CCCCC2)c2ccccc12	7%	-62*	/	/
CC(=O)c1cc(-c2ccccc2)n(CCC(=O)Nc2ccc(C)cc2C)c1C	0%	-62*	/	/
COc1cccc(CNc2sc3c(c2C(=O)Nc2ccc(OC)cc2OC)CCC3)c1	2%	-37	/	/
CCCC(=O)Nc1ccc(O)c(C(C)=O)c1	/	-1	/	/
CCN1/C(=C/C(C)=C/c2sc3ccccc3[n+]2CC)Sc2ccccc21	5%	-119*	-93%	35µM*
CCOC(=O)CC(NC(=O)N1CCC(CN2CCC(C)CC2)CC1)c1ccccc1 (stereo unspecified)	1%	0	/	/
CCOCCCN(C)C1CCN(C(=O)c2oc3ccccc3c2NC(=O)c2cccc([N+](=O)[O-])c2)CC1	0%	-66*	-1%	-2%
Cc1cnc2cc(Cl)ccc2c1SCC(=O)O	21%	11	10µM*	-5%
CCN1CCN(c2cc(N3CCN(C(=O)c4ccco4)CC3)c3c4c(onc24)-c2ccccc2C3=O)CC1	-2%	-25	-11%[15.4 µM]	?
O=C(c1cc(COc2cccc3cnccc23)on1)N1CCCC(CCCO)C1 (stereo unspecified)	0%	-14	11%	35µM*
COc1ccc(CCNC(=O)c2cc(S(=O)(=O)N3CCC4(CC3)OCCO4)ccc2F)cc1OC	-2%	-23	?	11µM*
CC(=O)c1cccc(OCc2cc(C(=O)N3CCSCC3)no2)c1	0%	-8	-6%[15.4 µM]	7%
C=CC[N+]1([C@H]2C[C@H]3[C@@H]4CC[C@H]5C[C@H](OC(C)=O)[C@@H](N6CCCCC6)C[C@]5(C)[C@H]4CC[C@]3(C)[C@H]2OC(=O)CC)CCCCC1	/	-4	/	/
Cc1ccc(-c2nnc(-n3nc(C)cc3C)c3ccccc23)cc1	-1%	-2	2%	35µM*
COc1ccc(S(=O)(=O)n2nc(-c3ccco3)nc2NCc2ccc(OC)c(OC)c2)cc1	0%	-1	/	/
CC(=O)NCCNc1nc2c(-c3ccccc3)nnn2c2ccccc12	5%	6	22µM*	7%
SMILES	RXFP1 ag	RXFP1 antag	gsp ag	gsp antag
O=C(NC(=S)N1CCN(c2ccc(Cl)cc2[N+](=O)[O-])CC1)c1ccco1	-1%	-21	13%[15.4 µM]	-7%
O=C1CC(N2CCC(c3nc4ccccc4s3)CC2)C(=O)N1Cc1ccccc1 (stereo unspecified)	1%	-15	6%	35µM*
CN1CCN(C(=O)C2=C[C@@H](c3ccc(C(F)(F)F)cc3)C[C@@H](OCCCCO)O2)CC1	1%	/	/	-3%
CCC(Oc1ccc(F)cc1)C(=O)Nc1nc2c(s1)CCCC2 (stereo unspecified)	1%	-117*	/	/
O=C(Nc1ccccc1C(=O)O)c1ccc(NC(=O)C2CCCCC2)cc1	1%	?	7%[15.4 µM]	32µM*
CCOc1ccccc1CNC(=O)c1ccc(NC(=O)N2CC(C)Sc3ccccc32)cc1 (stereo unspecified)	-1%	-12	/	/
